Compound activity as filed in PubChem.
TRPML1 ag: activates the human TRPML1 channel; activation, % (test concentration not listed); hit rate 0.12% among 410,000; Q9GZU1; TRPML1-expressing cells, Ca2+ dye fluorescence, FDSS; in the data active = activation above about 50%; inconclusive = mostly about 30% to 49%; note: 0% is about no effect
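Tetracycline-induced TRPML1-DL cells are seeded and incubated overnight before loading with a no-wash Ca2+ dye and quencher. Agonist activity is taken from the 110 s fluorescence read following compound pin-transfer on an FDSS, before EC80 54-4 challenge.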
PTAP TSG101 blk: blocks PTAP/TSG101 interaction to inhibit HIV-1 budding; Fluorescence polarization, FITC-PTAP peptide / Tsg101 binding; Potency, µM (doses to about 115 µM), inactives show at the top dose activity change, negative = inhibition, actives largely listed as inhibitors; 340,000 tested, under 10 active; AID 493005; active = well fitted inhibition curve with a large enough effect in the main read-out, with a control signal flat, not every such curve was filed as active; inconclusive = small, poorly fitted or top-dose-only effect, or effect the other way, or a change in a side signal; inactive = no such curve, though single readings can be large or run the other way; note: potency is the fitted concentration of half-maximal effect; % of control where 0% means no effect
Target sequence (Q99816 whole entry, looked up): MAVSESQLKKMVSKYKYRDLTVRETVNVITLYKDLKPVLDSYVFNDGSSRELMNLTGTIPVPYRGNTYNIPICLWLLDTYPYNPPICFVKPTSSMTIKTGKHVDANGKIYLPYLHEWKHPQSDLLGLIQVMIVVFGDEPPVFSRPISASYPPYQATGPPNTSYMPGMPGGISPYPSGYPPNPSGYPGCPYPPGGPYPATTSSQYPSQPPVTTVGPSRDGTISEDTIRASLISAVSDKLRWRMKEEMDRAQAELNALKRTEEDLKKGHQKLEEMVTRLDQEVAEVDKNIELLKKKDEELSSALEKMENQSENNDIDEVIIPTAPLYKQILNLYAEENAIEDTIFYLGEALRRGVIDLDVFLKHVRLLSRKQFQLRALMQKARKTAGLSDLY
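Compounds were pin-transferred onto Tsg101 binding domain (10 uM final) in HEPES pH 7.5 buffer, then FITC-PTAP peptide was added at 50 nM final. After 20 min at RT, polarization reported peptide displacement across a qHTS concentration series.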
GRP78 ERSR act: induces the endoplasmic reticulum stress response in human glioma cells. hit rate 0.02% among 420,000. U87-MG GRP78 promoter luciferase reporter, 16 h. Potency, µM, without a hit: at the highest dose activation, actives largely listed as activators; active = well fitted activation curve with a large enough effect; inconclusive = small, poorly fitted or top-dose-only effect; inactive = no such curve, though single readings can be large or run the other way; note: potency is the fitted concentration of half-maximal effect; series mostly up to about 76 µM; % of control where 0% means no effect; nearly all actives have a fitted effect of over 35% in size
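ERSR induction read as luciferase luminescence (Bright-Glo, 10 min at room temperature) in stably transfected human U87-MG glioma cells exposed to compounds for 16 h, using GRP78 as sensor.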
hERG WT inh: inhibitors of human wildtype KCNH2 potassium channel. U2OS, BacMam KCNH2, thallium flux FluxOr; active compounds read low. hit rate 0.37% among 340,000. Q12809. activity change, % at 1.84 µM. AID 720551;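 active = maximum activity change below -70%; inconclusive = maximum activity change between -70% and -50%; inactive = maximum activity change above -50%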; note: % is set by controls: 0 for no effect and ±100 for the full control effect
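U2OS cells were transduced with wild-type KCNH2 virus (2.03 x 10^8 / mL) for 4 h at room temperature, then cultured overnight at 37 C. Thallium flux was read with FluxOr dye. Rate constants were normalized to DMSO controls.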
KCNH2 3.1 block: KCNH2 3.1 (human) potassium channel inhibition | U2OS KCNH2 3.1, thallium flux FluxOr; active compounds read low | hit rate 0.95% among 340,000 | activity change, % (tested at about 1.8 µM);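 active = maximum activity change below -70%; inconclusive = maximum activity change from -70% to -50%; inactive = maximum activity change above -50%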;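 note: thallium influx rate constant from kinetic fluorescence after stimulation buffer; % is set by controls: 0 for no effect and ±100 for the full control effect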
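Measured as rate of thallium-driven FluxOr signal in transduced U2OS cells carrying the 3.1 channel, read kinetically for 2 min upon stimulation; values are rate constants scaled to DMSO control wells.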
TRPML1 inh: inhibitors of human TRPML1 channel; Q9GZU1; TRPML1-inducible cells, Ca2+ dye fluorescence, FDSS; active compounds read low; inhibition of EC80 agonist-evoked calcium signal; activity change, negative = inhibition, % (test concentration not listed); hit rate 0.02% among 390,000; in the data active = activity change below about -50%; inconclusive = between about -30% and that limit;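 note: stimulus is agonist 54-4 at its EC80 concentration; % is set by controls: 0 for no effect and ±100 for the full control effect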
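Calcium fluorescence in TRPML1-DL cells induced overnight with Tet: a 110 s read after compound pin addition, then a 110 s antagonist read after challenge with 54-4 at 4 uM final (EC80).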
Active calls of the source: *; ? = inconclusive; / = not tested or not shown. Sampled rows, rich in hits. Any-hit rate of the full collection: about 1%.

SMILES	TRPML1 ag	PTAP TSG101 blk	GRP78 ERSR act	hERG WT inh	KCNH2 3.1 block	TRPML1 inh
COc1ccccc1C1CN(CC(=O)N[C@H]2CCCCNC2=O)Cc2ccccc2O1 (stereo partly drawn)	/	/	-3%	/	/	/
N=c1c2c(-c3ccccc3)c(-c3ccccc3)n(Cc3ccco3)c2ncn1Cc1ccco1	13	-4%	2%	?	-93*	46
CO[C@H]1[C@H](NC(=O)c2ccsc2)c2ccccc2C12CCN(Cc1cc3ccccc3o1)CC2	/	/	-3%	/	/	/
O=C(NCc1nnc2n1CCN(Cc1ccc(C(F)(F)F)cc1)CC2)c1cccc(F)c1	/	/	-4%	/	/	/
Cc1ccc(NC(=O)C(=O)NCCN2CCN(Cc3ccc([N+](=O)[O-])cc3)CC2)cc1	0	-3%	0%	-82*	-108*	-1
COc1ccc2c(c1)CCc1c(C(=O)Nc3c(C)nn(Cc4ccccc4)c3C)noc1-2	3	-3%	2%	-6	-71*	-11
CCCCN(C(=O)c1ccc(-c2ccc(Cl)cc2)o1)c1c(N)n(CCCC)c(=O)[nH]c1=O	1	-1%	0%	-202*	4	-1
Cc1c(C(=O)N2CCN(C)CC2)sc2ncnc(NCC3(c4ccccc4)CCOCC3)c12	/	/	-3%	/	/	/
Cc1ncc2c(c1CNC(=O)c1ccc3c(c1)OCO3)CCN(C(=O)c1ccoc1)C2	/	/	-4%	/	/	/
COc1cc(=O)n2c(c1C(=O)NC(C)c1ccco1)CCN(C(=O)c1ccc(F)cc1Cl)CC2 (stereo not drawn)	/	/	-1%	/	/	/
O=C(Nc1cccc(C(F)(F)F)c1)c1csc(-c2ccncc2)n1	2	-1%	-4%	0	6	14
CCOc1ccc(C(=O)N2CCN(CCc3ccccc3)CC2)cc1OCC	0	-1%	-4%	-30	-90*	-4
Cc1cc(-c2ccnc(-n3ncc(C(=O)NCCc4cccnc4)c3C)n2)c(C)s1	/	/	0%	/	/	/
CC(C)Cc1cc(CN2CCC(CO)(Cc3cccc(C(F)(F)F)c3)CC2)[nH]n1	0	1%	-3%	-105*	-83*	0
Cc1cc(-c2cc(-c3ccccc3)on2)nc(NC2CCCC2)n1	1	1%	-2%	0	-70*	21
CC(C)Cc1nc2cc(NS(=O)(=O)N(C)C)cc(C(=O)N3CCc4ccccc4C3)c2n1C	/	/	6%	/	/	/
O=C(COC(=O)c1ccccc1Nc1ccccc1)c1ccccc1	1	-4%	-2%	-269*	6	-10
O=C(/C=C/c1ccc(Cl)cc1)N(Cc1ccccc1)C1CCS(=O)(=O)C1 (stereo not drawn)	3	1%	-3%	0	-75*	-7
COc1cc(CN(CCN(C)C)Cc2ccccc2)ccc1OCc1ccccc1	0	2%	-1%	40	-1	64
CN1CCN(CC(=O)Nc2sc3c(c2C(=O)Nc2ccccc2)CCCC3)CC1	1	2%	-3%	-92*	-95*	8
COc1ccc(C(=O)NNC(=S)NC(=O)c2cccs2)cc1	4	-1%	1%	-1	17	-15
CN(C)c1ccc(/C=C2\SC(=S)N(Nc3ncc(C(F)(F)F)cc3Cl)C2=O)cc1	53*	?	-2%	-133*	-73*	-4
O=C(O)c1ccccc1N=Nc1c(O)[nH]c2ccc([N+](=O)[O-])cc12	0	-4%	6%	-3	-127*	9
CCC1C(=O)NCCN1Cc1ccc2c(c1)CN(Cc1ccc(OC)cc1OC)CCO2 (stereo not drawn)	/	/	-5%	/	/	/
CC(=O)c1ccc2noc(-c3cccc(F)c3)c2c1	-1	-2%	1%	7	-83*	-6
SMILES	TRPML1 ag	PTAP TSG101 blk	GRP78 ERSR act	hERG WT inh	KCNH2 3.1 block	TRPML1 inh
COc1ccc(C(C)=O)cc1CSc1nnc(Nc2ccccc2C)s1	2	-2%	-4%	17	-117*	54
CCn1c(=O)cc(SCC(=O)NCc2ccccn2)c2ccccc21	0	-13%	-1%	4	-184*	4
O=C(NCc1ccc(OC(F)(F)F)cc1)C1CC2Cn3c(nc4ccccc43)C2N1Cc1ccccc1 (stereo not drawn)	2	-7%	-6%	-76*	-98*	-12
CN1C(C(=O)NCc2ccc(OC(F)(F)F)cc2)CC2Cn3c(nc4cc(Cl)c(Cl)cc43)C21 (stereo not drawn)	1	-4%	-2%	?	-79*	4
CSc1ccc(/C=N/NC(=O)CN2CCN(Cc3ccc(C)cc3)CC2)cc1	-1	-1%	-1%	-47	-113*	7
CCCCc1ccc(NC(=O)N2CCN(c3cc(C)nc4ccccc34)CC2)c(C)c1	/	-1%	-2%	-44	-94*	/
CCCCn1cnc2c(SCc3ccc([N+](=O)[O-])cc3)nc(N)nc21	1	-6%	1%	14	-85*	-11
COc1cccc(N2CCN(c3ncnc4c3c(-c3ccccc3)cn4-c3ccc(F)cc3)CC2)c1	3	/	-1%	/	/	7
O=C(CCn1c(=O)c2sccc2n(CC(=O)NCc2ccco2)c1=O)NCc1ccccc1	0	/	-6%	-254*	3	103
COc1ccc(CN2CCN(C(C)=O)CC2)cc1OC1CCN(C(=O)c2ccc3[nH]c(C)c(C)c3c2)CC1	/	/	-3%	/	/	/
O=C(Nc1ccc(Br)cc1)/C(=C/c1cccc([N+](=O)[O-])c1)NC(=O)C1CCCCC1	2	-6%	-2%	-97*	-90*	38
O=C(Cc1nc2ccccc2[nH]1)c1ccc([N+](=O)[O-])cc1	1	-7%	8%	37	13	0
O=C(NCCN1CCOCC1)c1cnn(-c2nccc(-c3ccccc3C(F)(F)F)n2)c1C1CC1	/	/	-4%	/	/	/
Cc1ncc2c(c1CNC(=O)c1cncs1)CCN(C(=O)c1cccc(-c3cccc(F)c3)c1)C2	/	/	-3%	/	/	/
Cc1cccc(CN2CCC(CNC(=O)Nc3ccccc3F)CC2)c1	1	-6%	4%	49	-4	14
Cc1cccc(C(=O)Nc2sc(C)c(-c3ccccc3)c2C#N)c1	3	-1%	-6%	-4	-29	-3
COc1ccc(-c2cc(C(=O)Nc3cnn(Cc4ccccc4C)c3)no2)cc1OC	3	-6%	-4%	-248*	-14	81
CCN(CC)CCCNC(=O)c1[nH]c2ccccc2c1Sc1ccc(Cl)cc1	1	0%	-6%	-127*	-111*	34
C[n+]1ccc(C(c2c[nH]c3ccccc23)c2cc[n+](C)c3ccccc23)c2ccccc21	1	/	-8%	/	/	/
